Most compounds without a hit are left out; they make up all but 3.9% or so of the library.
BoNT A protease: blocks Botulinum neurotoxin A light chain protease; multiplex microsphere protease substrate cleavage, flow cytometry; 360,000 tested, 0.17% active; inhibition, % at 10 µM; also: plate controls were buffer without enzyme for full effect and enzyme alone for no effect
Autofluor counter: compound fluorescence in toxin protease inhibitor counterscreen; fluorescence intensity (no concentration beside the values); compound autofluorescence counterscreen, microsphere flow cytometry; stronger effect = higher value; 360,000 tested, 3.1% active; in the data active = fluorescence intensity above about 16000; inconclusive = no clear call, values can overlap the other calls
BoNT F protease: BoNT F light chain protease inhibition; inhibition, % at 10 µM; 360,000 tested, 0.22% active; AID 588497; Multiplex microsphere protease cleavage assay, flow cytometry; in the data active = inhibition above about 35%, passing the limit was not always enough; inconclusive = no clear call, values can overlap the other calls; also: plate controls were buffer without enzyme for full effect and enzyme alone for no effect
3CLpro inhibitor: SARS-CoV 3CLpro protease inhibition. inhibition, % at 6 µM. P0C6X7. AID 1706. 290,000 tested, 0.14% active. recombinant SARS-CoV 3CLpro, quenched FRET peptide cleavage; in the data active = inhibition above about 12%
DUSP3 inh: inhibitors of human VHR1 phosphatase (DUSP3) | P51452 | recombinant VHR phosphatase, pNPP absorbance | inhibition, % at 13.3 µM | 290,000 tested, 0.52% active; in the data active = inhibition above about 50%
Target sequence (P51452 whole entry, looked up): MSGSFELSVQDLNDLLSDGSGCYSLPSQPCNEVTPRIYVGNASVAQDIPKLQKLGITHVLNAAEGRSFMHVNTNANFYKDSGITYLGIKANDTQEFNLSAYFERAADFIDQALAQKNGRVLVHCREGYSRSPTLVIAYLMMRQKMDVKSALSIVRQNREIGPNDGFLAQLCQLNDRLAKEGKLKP
Anthrax LF prot: anthrax lethal factor protease inhibition | P15917 | multiplex microsphere protease cleavage assay, LF | inhibition, % at 10 µM | 360,000 tested, 0.12% active | AID 588501; also: plate controls were buffer without enzyme for full effect and enzyme alone for no effect
* hit, by the source's call; ? = inconclusive; . = no result given. Rule as the data show it, unless noted: active = inhibition above about 30%; inconclusive = no clear call, values can overlap the other calls; inactive = below that.

SMILES	BoNT A protease	Autofluor counter	BoNT F protease	3CLpro inhibitor	DUSP3 inh	Anthrax LF prot
CCOC(=O)c1cc2c(n(-c3ccccc3)c1=O)CC(C)(C)CC2=O	-5.3	25220*	-7.1	-3.1	36.9	-0.9
CN1CCN(C(=O)c2ccc(-n3cccc3)cc2)CC1	?	20993*	-4.7	-4.0	20.8	0.6
Nc1c(C(=O)NCC2CCCO2)sc2nc3c(c(-c4ccco4)c12)CC/C3=C\c1ccco1 (configuration not stated)	-2.0	1918	2.6	1.1	100.7*	-3.1
CCC1Oc2ccc(C)cc2N(CC(=O)NCCC2=CCCCC2)C1=O (configuration not stated)	?	18757*	6.8	-1.7	7.2	1.0
COc1ccccc1NC(=O)C(=O)N/N=C(\C)CC(=O)Nc1ccccc1C(F)(F)F	-0.7	3641	-7.6	4.2	16.3	-1.6
O=C(NC1CCCCC1)c1cccc2c(-c3ccc(F)c(F)c3)coc12	0.4	3771	-1.1	.	.	-1.4
COc1ccc(C2NC(=O)c3ccccc3O2)c(OC)c1OC (configuration not stated)	-1.0	5912	-7.7	-0.1	-4.0	-8.0
O=C(COC(=O)c1ccc2ccccc2n1)c1ccc(F)cc1	0.7	4170	0.6	-0.1	29.3	0.3
Cc1[nH]c2ccc(C(=O)OCC(=O)NC3(C#N)CCCCC3)cc2c1C	3.1	4629	17.5	.	.	?
O=C(NCCNC(=O)c1cc(OCC(F)(F)F)ccc1OCC(F)(F)F)Nc1cccc(C(F)(F)F)c1	?	24354*	-7.6	16.4*	18.9	0.4
CN(C)c1ccc2nc3ccc(=[N+](C)C)cc-3sc2c1	31.5*	2168	-24.8	-4.3	10.8	7.1
CCC1(CC)C(=O)NC(=O)NC1=NCCc1c[nH]c2ccccc12	-2.2	21453*	-1.0	-1.8	-4.6	-0.5
CNc1cc(C(F)(F)F)nc(-c2ccccn2)n1	?	19306*	2.7	-0.2	21.6	0.5
O=C1OCCC1Sc1nnc(-c2ccc3c(c2)OCO3)o1 (configuration not stated)	-1.0	4302	-6.0	5.3	17.4	-3.0
O=C(Nc1cccn2ncnc12)c1ccccc1	3.1	21325*	4.7	-4.0	20.0	-2.5
O=C(CNC(=O)OCc1ccccc1)NC1CCCCCC1	-0.4	4997	1.0	-1.1	53.0*	3.6
O=C(OCCN1C(=O)c2cccc3c(N4CCOCC4)ccc(c23)C1=O)c1ccccc1Cl	37.4*	3728	8.0	-5.4	-5.7	15.0
O=C(CCN1CCN(c2ccccc2F)CC1)Nc1ccc2c(c1)OCO2	0.4	10568	-1.9	-7.9	13.9	-0.1
O=C1OC(c2ccccc2)(c2ccc3cc(O)ccc3c2)c2ccccc21 (configuration not stated)	0.4	3619	0.6	.	.	1.9
CN(CC(=O)Nn1cnnc1)S(=O)(=O)c1ccc(Br)cc1	?	18838*	9.5	-2.0	24.9	-9.7
COc1ccc(NC(=O)c2ccccc2[N+](=O)[O-])cc1	0.6	10266	8.0	5.8	55.4*	1.2
COC(=O)c1cc(C(=O)OC)n(Cc2ccc(Br)cc2)n1	?	21618*	-4.9	-3.8	14.6	-2.3
Cc1cccc(OC(=O)C2C(c3ccccc3)C(C(=O)O)C2c2ccccc2)c1 (configuration not stated)	2.8	15795	5.6	8.6	10.8	-0.8
CCC(C)NC(=O)NCc1ccccc1F (configuration not stated)	-0.7	2524	1.4	0.0	56.3*	2.6
Cc1ccc(NC(=O)Cn2ncc3c([nH]c4ccccc43)c2=O)cc1Cl	-0.1	5909	4.8	0.0	57.7*	1.7
SMILES	BoNT A protease	Autofluor counter	BoNT F protease	3CLpro inhibitor	DUSP3 inh	Anthrax LF prot
Cc1ccccc1NC(=O)N1CCCC(c2nc(-c3ccc(F)cc3)no2)C1 (configuration not stated)	-0.8	9980	-4.8	1.8	27.4	-4.3
Cc1nc(Nc2ccc3c(c2)OCO3)c2oc3ccccc3c2n1	?	24138*	-5.1	3.6	3.6	-3.8
Cc1cc(C)c2[nH]c(=O)c(C(c3nnnn3CC3CCCO3)N3CCCC(C)C3)cc2c1 (configuration not stated)	-0.5	11124	8.7	-2.5	-11.2	-9.0
COc1ccc(N/C=C(\C#N)c2nc3ccccc3n2C)c(OC)c1	-3.2	18044*	-9.0	-1.0	-27.8	-1.3
c1ccc(CN2CN=C(Nc3nc4ccccc4s3)NC2)cc1	-0.5	16724*	0.5	-2.6	11.9	-2.5
Cc1cc(C)n2c(Nc3ccc4c(c3)OCCO4)c(CC(C)C)nc2n1	-0.2	5242	-4.3	.	.	-12.8
NS(=O)(=O)c1ccc(CCNC(=O)Nc2ccc(Cl)c(Cl)c2)cc1	-1.7	16607*	-5.2	5.7	19.9	-8.5
CC(=O)c1ccc(N2C(=O)[C@@H]3C(CCC(N)=O)NC4(C(=O)Nc5c4ccc(Cl)c5C)[C@@H]3C2=O)cc1 (some centres not stated)	0.1	4516	-6.7	-1.4	21.4	-0.1
O=C(CCl)Nc1cccc2ncccc12	0.6	10847	-15.2	3.1	25.5	-2.3
N=C1SC(c2ccccc2)C(=O)N1c1ncc(Cc2ccccc2Cl)s1 (configuration not stated)	-1.3	8435	-12.4	2.2	2.6	-0.6
O=C1CSC(c2cccc([N+](=O)[O-])c2)N1c1ccc(O)cc1 (configuration not stated)	-0.2	2233	-1.0	-1.6	-6.2	-0.6
Cc1cc(C(=O)OCC(=O)NC(=O)c2cccn2C)c2ccccc2n1	-0.8	4400	-0.9	-5.5	13.1	-4.5
O=C(CSc1nnc(NC(=O)c2ccccc2[N+](=O)[O-])s1)NCc1ccco1	-0.5	6152	-11.5	1.5	9.7	-1.9
O=C(Nc1cccnc1)Nc1ccccc1Cl	0.5	5339	-0.9	1.5	21.7	-2.7
Cc1cc(NCCCn2ccnc2)n2ncc(-c3ccc(Cl)cc3)c2n1	?	22244*	-1.6	-1.5	24.7	-7.8
CC1CN(c2ccc([N+](=O)[O-])c(NCCOc3ccccc3)c2)CC(C)N1 (configuration not stated)	-2.2	3668	-35.6	-8.5	51.5*	5.2
CCC1Oc2ccc(C)cc2N(CC(=O)NCCCN2CCOCC2)C1=O (configuration not stated)	1.4	4883	8.9	1.1	1.9	2.0
CC1(Cc2ccc(C(F)(F)F)o2)C(=O)Nc2cc(-c3ccc(F)cc3F)ccc21 (configuration not stated)	0.1	3403	2.5	.	.	-1.8
CCOc1ccc(CNC(=O)CCn2c(=O)oc3ccccc32)cc1	0.6	16172*	-2.4	-0.1	7.6	-5.0
Oc1c(Cl)cc(Cl)cc1C=Nc1ccc(N2CCOCC2)cc1	3.9	3566	9.0	0.6	59.6*	-7.7
O=C(NCCCl)NNc1c(Cl)cc(Cl)cc1Cl	-0.6	4570	7.3	-0.1	-8.7	4.4
O=C(NCc1ccco1)c1cc(-c2ccncc2)nc2ccccc12	0.0	9529	-4.9	-1.2	7.6	0.0
CCc1cc(CNC(=O)C2CCC(=O)N(Cc3ccccc3F)C2)on1 (configuration not stated)	-0.3	3704	3.6	.	.	-5.5
COn1c(SCc2cccc(Cl)c2)nc2ccccc2c1=O	-2.5	17254*	-9.7	4.4	29.7	-2.0
CNc1nnc(-c2ccncc2)s1	-1.1	16766*	-0.2	3.0	-9.5	0.3
Cc1ccc2c(c1)[C@H]1[C@H](CO2)[C@H](c2ccccc2)[C@]2(C)C(=O)N(C)CC(=O)N12	0.2	2907	-0.6	.	.	-5.7
